High-throughput results deposited in PubChem by National Center for Advancing Translational Sciences (NCATS).
Rows were chosen to be rich in hits. Some 12% of all compounds tested hit in one or more screens of this group.
PLK1 PBD inh: blocks phosphopeptide binding to human PLK1 polo-box domain. actives 2.8% (n = 360,000). Plk1 PBD binding of FITC phosphopeptide, fluorescence polarization. P53350. Potency, µM, for inactives: max response, negative = inhibition, most hits filed as inhibitors; note: potency is the fitted concentration of half-maximal effect; series mostly up to about 57 µM; % is set by controls: 0 for no effect and ±100 for the full control effect; nearly all actives have a fitted effect of over 65% in size
G9a inh: inhibitors of human histone lysine methyltransferase G9a; G9a H3K9 monomethylation, AlphaScreen, 2 h; Potency, µM (titrated, usually from 102 µM), for the others: at the top dose activity, negative = inhibition, usual class: inhibitors; actives 8.8% (n = 350,000); AID 504332; note: potency is the fitted concentration of half-maximal effect; % is set by controls: 0 for no effect and ±100 for the full control effect; nearly all actives have a fitted effect of over 75% in size
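Signal arises when biotinylated H3K9 peptide, once monomethylated, bridges streptavidin donor and antibody-captured acceptor beads. Enzyme at 20 nM was preincubated 15 min with test compounds; peptide 500 nM and SAM 20 uM then reacted for 2 h.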
HP1b binding inh: inhibitors of HP1-beta chromodomain binding to methylated histone tails; AID 540317; P83916; actives 0.56% (n = 390,000); Potency, µM (titrated, usually from 114 µM), for the others: at the top dose activity change, negative = inhibition, hits mostly inhibitors; AlphaScreen HP1-beta / biotin-H3K9me3 peptide binding; note: potency is the fitted concentration of half-maximal effect; nearly all actives have a fitted effect of over 70% in size
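AlphaScreen: HP1-beta (50 nM) preformed 30 min with biotin-H3(1-18)K9me3 peptide (50 nM) in PBS pH 7.4, 0.01% Tween-20. Compound added for 30 min at RT, then streptavidin donor/nickel chelate acceptor beads (10 ug/mL) for 30 min.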
JMJD2A Tudor inh: inhibitors of human JMJD2A Tudor domain | AlphaScreen JMJD2A-Tudor / H3K4me3 peptide binding | Potency, µM (titrated, usually from 114 µM), inactives show at the highest dose activity change, negative = inhibition, hits mostly inhibitors | AID 504339 | actives 4.4% (n = 390,000) | O75164; note: potency is the fitted concentration of half-maximal effect; % is set by controls: 0 for no effect and ±100 for the full control effect; nearly all actives have a fitted effect of over 50% in size
Target sequence (O75164 whole entry, looked up, the tested form may be a part): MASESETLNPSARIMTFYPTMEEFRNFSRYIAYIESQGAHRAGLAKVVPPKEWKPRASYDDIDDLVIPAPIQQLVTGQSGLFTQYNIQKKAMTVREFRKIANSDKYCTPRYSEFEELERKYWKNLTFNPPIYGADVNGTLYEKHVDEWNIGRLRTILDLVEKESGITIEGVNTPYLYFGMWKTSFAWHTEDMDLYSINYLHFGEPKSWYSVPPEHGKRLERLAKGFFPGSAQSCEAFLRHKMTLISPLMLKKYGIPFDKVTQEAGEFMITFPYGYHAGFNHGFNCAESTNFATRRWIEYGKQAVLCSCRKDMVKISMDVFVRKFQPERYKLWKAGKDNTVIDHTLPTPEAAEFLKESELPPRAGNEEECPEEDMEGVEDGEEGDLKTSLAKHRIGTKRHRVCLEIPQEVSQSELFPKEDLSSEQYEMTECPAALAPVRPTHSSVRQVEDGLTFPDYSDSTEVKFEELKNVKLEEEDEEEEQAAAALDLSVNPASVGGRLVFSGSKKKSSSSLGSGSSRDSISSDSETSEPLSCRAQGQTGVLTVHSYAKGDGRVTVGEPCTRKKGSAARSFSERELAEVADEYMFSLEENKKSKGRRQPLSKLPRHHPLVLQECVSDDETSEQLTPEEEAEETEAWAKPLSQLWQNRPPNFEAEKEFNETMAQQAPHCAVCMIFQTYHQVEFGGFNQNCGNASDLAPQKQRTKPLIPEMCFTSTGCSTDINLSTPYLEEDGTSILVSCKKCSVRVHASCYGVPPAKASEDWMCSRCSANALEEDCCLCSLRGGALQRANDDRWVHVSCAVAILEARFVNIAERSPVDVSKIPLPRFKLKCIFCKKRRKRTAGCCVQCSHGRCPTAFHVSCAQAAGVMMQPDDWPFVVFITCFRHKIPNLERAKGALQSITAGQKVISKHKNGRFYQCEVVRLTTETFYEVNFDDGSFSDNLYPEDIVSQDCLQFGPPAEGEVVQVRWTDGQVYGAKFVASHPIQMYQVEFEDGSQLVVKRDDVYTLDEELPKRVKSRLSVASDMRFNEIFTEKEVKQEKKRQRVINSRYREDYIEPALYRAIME
PI5P4Ka inh: blocks human PI5P4K alpha kinase activity | P48426 | PI5P4Kalpha enzyme, ADP-Glo luminescence, 60 min; stronger effect = lower value | max response, % | actives 1.2% (n = 330,000) | AID 652105; active = max response of -50% or lower; inconclusive = between -30% and -50%; inactive = -30% or higher; note: value at the top dose of about 77 µM; % is set by controls: 0 for no effect and ±100 for the full control effect
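Luminescence from ADP-Glo served as readout of PI5P4Kalpha activity in a qHTS format. Reaction: enzyme, substrate, compound, ATP at 5 microM final, 60 min at RT.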
BAZ2B inh: inhibitors of human BAZ2B bromodomain; Q9UIF8; AlphaScreen BAZ2B-H3K14Ac peptide displacement; Potency, µM (top dose mostly 114 µM), for inactives: top-dose activity change, negative = inhibition, usual class: inhibitors; actives 4.4% (n = 360,000); AID 504333; note: potency is the fitted concentration of half-maximal effect; % is set by controls: 0 for no effect and ±100 for the full control effect; nearly all actives have a fitted effect of over 60% in size
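In this displacement format the biotinylated H3(5-23) peptide acetylated at Lys14 serves as ligand at 50 nM, with BAZ2B at 50 nM in PBS pH 7.4 containing 0.01% Tween-20. Donor and acceptor beads are 10 ug/mL final.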
* hit, by the source's call; ? = inconclusive; nt = no result given; [ ] = another dose, or the depositor's remark. Unless noted, calls come from the whole dose curve; as a rule, active = well fitted curve in the direction sought with a large enough effect; inconclusive = small, poorly fitted or top-dose-only effect, or another doubt; inactive = no such curve, though single readings can be large; an effect the other way counts as inactive or inconclusive.

SMILES | PLK1 PBD inh | G9a inh | HP1b binding inh | JMJD2A Tudor inh | PI5P4Ka inh | BAZ2B inh
Cc1ccccc1CS(=O)(=O)c1ncc(Cl)c(C(=O)Nc2nnc(C(C)C)s2)n1 | nt | ? | 35% | ? | nt | -19%
CCc1nc2c(OCc3ccc(C(F)(F)F)cc3)cccn2c1N(C)C(=O)C1CC1 | 1% | nt | nt | nt | -5 | nt
COc1ccc(C2c3c(n(C)c4ccccc34)C(=O)N2CC(=O)Nc2ccc(C)cc2Cl)cc1 (stereo not drawn) | nt | ? | -10% | -29% | nt | -28%
CC(=O)c1cccc(NC(=O)c2cc3sc(Cl)cc3n2C)c1 | nt | 0%[59 µM] | 13% | 1% | nt | -8%
CC(Sc1nc(C(C)(C)C)cc(-c2ccccc2)c1C#N)C(=O)Nc1ccccc1 (stereo not drawn) | 12µM* | 7.9µM* | ? | -1%[57.1 µM] | -14 | 8%
COc1ccc(C)cc1NS(=O)(=O)c1ccc2c(c1)[C@H]1C=CC[C@H]1[C@@H](c1cccc(Cl)c1)N2 | nt | 2.8µM* | 2% | ? | nt | ?
Cc1ccc(NC(=S)N2CCC(N(C)CC3CCCO3)CC2)cc1 (stereo not drawn) | -6% | -1% | 11% | -10% | -1 | 9%
CC(C)OC(=O)c1nn2c(C(F)(F)F)cc(-c3ccco3)nc2c1Cl | 19% | ? | 27% | -4% | 3 | -6%
CCN1CCN(C(c2cccc(OC)c2OC)c2nnnn2Cc2ccco2)CC1 (stereo not drawn) | 27µM* | -50%[12.7 µM] | 3% | ? | -26 | -29%
Cc1cccc(-c2nsc(SCC(=O)Nc3cc(C)on3)n2)c1 | ? | ? | 3% | -5% | nt | -2%
Cc1ccc(C(C)C)c(OCC(=O)N/N=C/c2cccn2C)c1 | -4% | nt | ? | ? | 7 | 25µM*
CCCCNc1c(CC(C)C)nc2nc(C)cc(C)n12 | -12% | nt | nt | nt | -1 | nt
COc1ccc(C(=O)N/C(=C\c2cn(C)c3ccccc23)C(=O)N2CCN(C)CC2)cc1OC | 27µM* | nt | 18% | ? | -12 | -14%
COC(=O)c1cccc(Cn2c(Cl)c(/C=N/NC(=O)c3ccccc3Cl)sc2=O)c1 | -2% | nt | 17% | -15% | nt | -10%
Cn1cccc1/C=C(\C#N)C(N)=S | 1% | 50µM* | -17% | -23% | -14 | ?
O=c1c(OC2OC(CO)C(O)C(O)C2O)c(-c2ccc(O)c(O)c2)oc2cc(O)cc(O)c12 (stereo not drawn) | 3% | -6% | 30% | -31% | -4 | -33%
Cc1nc2ncnn2c(C)c1CCC(=O)NCCc1ccccc1 | 24µM* | 15%[59 µM] | -10% | -13%[57.1 µM] | -2 | 1%
O=C(O)CCCC(=O)Nc1ccccc1SCCS(=O)(=O)c1ccc(Cl)cc1 | -23% | -33% | 29% | -17% | -5 | -2%
Nc1c(C(=O)Nc2ccccc2Cl)c2ccccn2c1C(=O)c1ccc(Cl)cc1 | nt | 3%[59 µM] | 39% | -12% | nt | 0%
CCC(C)NC(=O)CN1C(=O)c2cccc3cccc1c23 (stereo not drawn) | 3% | 12% | 35% | -11% | 4 | -2%
Cc1ccc(-c2csc(NC(=O)CSc3nc4ccccc4c(=O)n3CCCN(C)C)n2)cc1 | -6% | 40µM* | ? | 45µM* | -22 | ?
Cc1ccccc1S(=O)(=O)N1[C@@H](c2ccccc2)C(C(=O)O)=CC[C@H]1c1ccc(Cl)cc1 | ? | -11%[2.33 µM] | 46% | -11% | 0 | 6%
O=S(=O)(Nc1cccc(-c2ccc(N3CCOCC3)nn2)c1)c1ccccc1C(F)(F)F | nt | -6%[59 µM] | 21%[57 µM] | -25% | nt | -3%
CC(=O)N1CSCC1C(=O)NNS(=O)(=O)c1ccccc1 (stereo not drawn) | -5% | 15% | 4% | 25µM* | 2 | 5%
C=CCN1C=C2C(=O)C(C)(OC(=O)c3cccs3)C(=O)C=C2C=C1CCCC(=O)OC (stereo not drawn) | -15% | -6%[12.7 µM] | 11% | -29% | 1 | 79µM*
SMILES | PLK1 PBD inh | G9a inh | HP1b binding inh | JMJD2A Tudor inh | PI5P4Ka inh | BAZ2B inh
Fc1ccccc1N1CCN(C(c2ccncc2)c2nnnn2C2CCCC2)CC1 (stereo not drawn) | -12% | 32µM* | 41% | -18% | nt | 0%
COc1ccc(C/C(C)=N/NC(=S)Nc2ccc(C(C)C)cc2)cc1 | -14% | 7.9µM* | 22% | 7.9µM* | -7 | -36%
Cc1nc2cnc(Oc3cccc(Cl)c3)nc2n(CCC#N)c1=O | nt | 1%[12.7 µM] | nt | nt | nt | nt
CCn1c(N2CCN(CC(=O)c3c[nH]c4ccccc34)CC2)nc2c1c(=O)[nH]c(=O)n2C | 2% | 40µM* | 38% | -9% | 0 | 18%
CC1(C)CC(=O)C2=C(C1)N(c1cccc(O)c1)C1=C(C2)C(=O)CC(C)(C)C1 | -13% | 2.2µM* | 56% | 8% | 1 | ?
Oc1c(C(Nc2ccccn2)c2ccccc2F)ccc2cccnc12 (stereo not drawn) | nt | ? | 12% | 14µM* | nt | 20µM*
COc1ccc(-c2ccc3c(n2)sc2c(=O)[nH]c(=O)[nH]c23)cc1OC | nt | 3.5µM* | nt | nt | nt | -38%
COC1=CC(=O)OC(c2cccc(Cl)c2)C1 (stereo not drawn) | -12% | nt | nt | nt | -1 | nt
O=C(/C=C/c1ccc[nH]1)c1ccccc1 | 30µM* | ? | -23% | 18µM* | -22 | ?
CN1CCN(C(=O)/C(=C/c2cn(C)c3ccccc23)NC(=O)c2ccccc2)CC1 | -20% | nt | 3% | -13% | -2 | -10%
O=c1cc(-c2ccccc2Cl)oc2c([N+](=O)[O-])c(O)cc(O)c12 | -27% | 50µM* | 24% | -32% | -96* | ?
CCOc1cc(Br)c(CN2C(=O)NC3(CCCCCC3)C2=O)cc1OCC | 4% | 5% | 22% | -1% | 11 | -10%
COc1ccc(CCNC(=O)COC(=O)c2ccccc2NCCO)cc1OC | 1% | 50µM* | -3% | ? | -1 | -7%
CCOC(=O)c1c(/N=C/c2cc(OC)cc([N+](=O)[O-])c2O)sc(C)c1C | -5% | 20µM* | ? | ? | -17 | 50µM*
O=C(C1CCN(S(=O)(=O)c2ccccc2)CC1)N1CCCCC1 | 3% | 27% | 14% | 8% | 1 | -11%
CCCCc1nnc(NC(=O)Cc2ccc(S(=O)(=O)N3CCOCC3)s2)s1 | -15% | ? | 36% | -27% | -6 | 1%
COc1ccc(C(O)Cn2ccsc2=NC(C)=O)cc1 (stereo not drawn) | 4% | 50µM* | 48% | -3% | -6 | -29%
CCOc1cc(/C=N/n2c(C)nnc2C)ccc1O | -10% | -2% | 37% | -5% | 0 | -1%
CC(C)CCN(C(=O)C1CSC2(C)CCC(=O)N12)c1c(N)n(Cc2ccccc2)c(=O)[nH]c1=O (stereo not drawn) | 1% | 28µM* | 5% | -19% | -8 | ?
Cc1c(C(=O)O)cccc1-n1c(C)cc(C=O)c1C | ? | 45µM* | 1% | 50µM* | -3 | ?
COc1cc(-c2nc(-c3ccccc3)c(-c3ccc(Br)cc3)[nH]2)cc(OC)c1O | nt | 10µM* | ? | 45µM* | nt | 28µM*
O=C(CN1C(=O)C2CC=CCC2C1=O)N1CCN(S(=O)(=O)c2ccccc2)CC1 (stereo not drawn) | -1% | nt | 33% | 3% | -3 | nt
CCn1c(Nc2ccccc2Cl)nc2ccccc21 | 27µM* | -26% | -9% | 45µM* | -18 | -14%
